Sfp inh: qHTS Assay for Inhibitors of Bacillus subtilis Sfp phosphopantetheinyl transferase (PPTase); 4'-phosphopantetheinyl transferase ffp (Bacillus subtilis), Q9F4F7; Biochemical Sfp PPTase activity, qHTS; Potency, µM, for the others: largest response in the series, negative = inhibition, actives largely listed as inhibitors; 3.5% of 310,000 active; AID 1490, 2009;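 further: the enzyme is Sfp with the accession as filed and its product quenches rhodamine fluorescence; 0% = enzyme reaction without inhibitor and -100% = no enzyme wells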
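Compounds were incubated with enzyme (final 15 nM) for 15 min at room temperature before substrate addition started the reaction. Fluorescence at 525 nm excitation, 598 nm emission was recorded immediately and after 30 minutes.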
BAZ2B block: qHTS Assay for Inhibitors of BAZ2B; 4.4% of 360,000 active; Bromodomain adjacent to zinc finger domain protein 2B (Homo sapiens), Q9UIF8; Potency, µM (series often up to 114 µM), for the others: at the highest dose activity change, negative = inhibition, actives largely listed as inhibitors; AlphaScreen BAZ2B-H3K14Ac peptide displacement; further: on the % scale 0 is the no-effect control and ±100 the full control effect; nearly all actives have a fitted effect of over 60% in size
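Complex of BAZ2B and biotin-H3K14Ac (50 nM apiece) forms over 30 min at RT, then faces library compounds up to 110 uM for another 30 min; AlphaScreen beads added, 20 min dark incubation, luminescence read.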
HP1b chromo inh: HTS for Inhibitors of HP1-beta Chromodomain Interactions with Methylated Histone Tails; AlphaScreen HP1-beta / biotin-H3K9me3 peptide binding; Potency, µM (top dose mostly 114 µM), for inactives: at the highest dose activity change, negative = inhibition, hits mostly inhibitors; 0.56% of 390,000 active; further: nearly all actives have a fitted effect of over 70% in size
Target sequence (P83916 whole entry, looked up): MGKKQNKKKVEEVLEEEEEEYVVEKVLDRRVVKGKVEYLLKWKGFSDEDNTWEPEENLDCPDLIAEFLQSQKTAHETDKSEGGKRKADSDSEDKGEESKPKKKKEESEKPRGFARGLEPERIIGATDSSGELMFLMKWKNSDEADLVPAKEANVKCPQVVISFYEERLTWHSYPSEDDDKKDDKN
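Compound inhibition of the preformed complex between 50 nM HP1-beta and 50 nM biotinylated H3K9me3 peptide was read by AlphaScreen. Buffer was PBS pH 7.4 with 0.01% Tween-20. Incubations ran 30 min at room temperature, with 10 ug/mL donor/acceptor beads.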
G9a block: qHTS Assay for Inhibitors of Histone Lysine Methyltransferase G9a; AID 504332, 2011; Potency, µM (doses to about 102 µM), for the others: at the top dose activity, negative = inhibition, hits mostly inhibitors; 8.8% of 350,000 active; G9a H3K9 monomethylation, AlphaScreen, 2 h; Histone-lysine N-methyltransferase EHMT2 (Homo sapiens), Q96KQ7; further: on the % scale 0 is the no-effect control and ±100 the full control effect; nearly all actives have a fitted effect of over 75% in size
Target sequence (Q96KQ7 913-1193 limits assumed): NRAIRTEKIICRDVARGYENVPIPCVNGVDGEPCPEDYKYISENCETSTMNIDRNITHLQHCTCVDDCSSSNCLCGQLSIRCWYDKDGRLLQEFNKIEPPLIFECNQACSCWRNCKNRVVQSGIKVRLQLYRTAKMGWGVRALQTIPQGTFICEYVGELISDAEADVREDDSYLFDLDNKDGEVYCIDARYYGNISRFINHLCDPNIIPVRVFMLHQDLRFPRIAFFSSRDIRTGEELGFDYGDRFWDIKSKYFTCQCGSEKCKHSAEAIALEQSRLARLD
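Quantitative HTS format: methyltransferase activity on a biotin-tagged H3K9 peptide is measured by AlphaScreen, using a rabbit anti-monomethyl-H3K9 antibody with streptavidin donor and anti-IgG acceptor beads. Final levels are 20 nM enzyme, 500 nM peptide, 20 uM SAM; 2 h RT.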
JMJD2A Tudor inh: qHTS Assay for Inhibitors of JMJD2A-Tudor Domain; Lysine-specific demethylase 4A (Homo sapiens), O75164; AlphaScreen JMJD2A-Tudor / H3K4me3 peptide binding; Potency, µM (highest dose often 114 µM), inactives show top-dose activity change, negative = inhibition, usual class: inhibitors; 4.4% of 390,000 active; AID 504339, 2011; further: on the % scale 0 is the no-effect control and ±100 the full control effect; nearly all actives have a fitted effect of over 50% in size
L3MBTL1 inh: qHTS Assay for the Inhibitors of L3MBTL1 | Lethal(3)malignant brain tumor-like protein 1 (Homo sapiens), Q9Y468 | AlphaScreen L3MBTL1–H3K9me1 peptide binding | Potency, µM (highest dose often 57.1 µM), without a hit: top-dose activity, negative = inhibition, usual class: inhibitors | 0.66% of 230,000 active | AID 485360, 2010; further: on the % scale 0 is the no-effect control and ±100 the full control effect; nearly all actives have a fitted effect of over 60% in size
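AlphaScreen assay: L3MBTL1 (50 nM final) was preincubated 30 min at room temperature with biotinylated H3(1-15)K9me1 peptide (75 nM final), then 30 min with library compounds; streptavidin donor and nickel chelate acceptor beads (10 ug/mL final) added, 30 min dark.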
Numbers without * were called inactive; ? = inconclusive; . = not tested or not shown; [ ] = dose if it differs, or a comment. An excerpt weighted towards active compounds, which were near 12% of everything screened. The call rests on the fitted dose curve; in most records, active means well fitted curve in the direction sought with a large enough effect; inconclusive means small, poorly fitted or top-dose-only effect, or another doubt; inactive means no such curve, though single readings can be large; an effect the other way counts as inactive or inconclusive. Potency means the concentration at half of the fitted maximal effect.

SMILES | Sfp inh | BAZ2B block | HP1b chromo inh | G9a block | JMJD2A Tudor inh | L3MBTL1 inh
COCCN(CCOC)C(=O)c1ccc(SCc2ccc(C)cc2)c([N+](=O)[O-])c1 | -7% | ? | -15% | 56µM* | -33% | .
CCN(CC)C(=O)Cn1c(=O)n(Cc2ccc(C(=O)NCCc3ccc(OC)c(OC)c3)cc2)c(=O)c2ccccc21 | . | -1% | 17% | 11%[59 µM] | -13% | .
COCCNC(=S)NCCCNc1nc2cc3c(cc2cc1C#N)OCO3 | 14µM* | 6% | 12% | -37%[59 µM] | 15% | 2%
CC[n+]1cc(-c2ccccc2)nc(N2CCOCC2)n1 | 2% | -5% | 6% | 10µM* | 32µM* | -7%
Cn1nnnc1Sc1ncnc2scc(I)c12 | . | . | . | . | 79µM* | .
CCOC(=O)C1(CC)CC(CSc2nc3ccccc3[nH]2)OC1=O (centres undefined) | -2% | ? | 14% | -9%[12.7 µM] | 89µM* | .
CNc1oc(Cc2ccccc2)nc1S(=O)(=O)c1ccc(Cl)cc1 | -23% | -26% | 4% | 25µM* | ? | 2%
O=C(O)c1cccc(CN2C(=O)S/C(=C/c3cccc([N+](=O)[O-])c3)C2=O)c1 | 71µM* | -33% | -17% | ? | 2%[11.4 µM] | .
O=C(CSC1=Nc2ccccc2N=C(c2ccc(F)cc2)C1)NCc1ccc(Cl)cc1 | . | -2% | 15%[57 µM] | 1%[59 µM] | -5% | .
COc1ccccc1NC(=O)c1c(NCc2sccc2C)sc2c1CCCCC2 | . | 32µM* | ? | 10µM* | 45µM* | .
COc1cc(OC)c(OC)cc1/C=N/n1c(-c2n[nH]c3c2CCC3)n[nH]c1=S | 22µM* | -22% | -26% | 1.6µM* | 3.2µM* | 0%
COc1cc(/C=N/Nc2ccc([N+](=O)[O-])cn2)cc(OC)c1O | -7% | -28% | 82% | 8.9µM* | -23% | .
O=C(O)Cn1cc(C(=S)N2CCCCC2)c2ccccc21 | 22µM* | 6% | -9% | 10µM* | ? | 9%
Cc1cnn(C(=S)NCC2CCCO2)c1 (centres undefined) | -25% | -2% | 47% | 32µM* | 4.5µM* | -6%
COc1ccccc1N1CCN(CCc2n[nH]c(=S)n2-c2ccccc2)CC1 | -11% | 50µM* | 2% | ? | 18µM* | .
CN(C)c1ccc(/C=C(\NC(=O)c2ccccc2)C(=O)NCc2ccncc2)cc1 | 5% | -22% | -7% | 28µM* | -31% | .
Cn1ncc(C(=O)N2CCN(c3ccc(F)cc3)CC2)c1C1CCN(C(=O)OC(C)(C)C)CC1 | . | 8%[57.1 µM] | 2% | -27%[59 µM] | -13% | .
COc1ccc(Nc2nc(-c3sc(NC(C)=O)nc3C)cs2)cc1 | 40µM* | 6% | . | 40µM* | . | .
COc1ccc(CCNC(=O)Cn2c(=O)c3sccc3n(CC(=O)Nc3cccc(C(F)(F)F)c3)c2=O)cc1OC | . | -1% | 19% | -28%[59 µM] | -8% | .
O=C(c1ccccc1)N(c1ccccc1)c1ccccc1O | . | . | 22% | . | -19% | .
Cn1c(SCC(=O)N2CCOCC2)nnc1-c1ccncc1 | 14% | 7% | 7% | -12%[59 µM] | 1% | .
CC(C)(C)C(=O)NCC12C=CC(O1)C1C(=O)N(c3ccccc3)C(=O)C12 (centres undefined) | -1% | -2% | ? | 1.6µM* | 56µM* | -4%
O=C(C1CCN(c2nc3ccccc3[nH]2)CC1)N1CCN(c2ccccc2)CC1 | . | -1% | 27%[57 µM] | -5%[59 µM] | -2% | .
Cc1ccc(-c2csc(N3CCN(c4cc5c(cc4Cl)nc(C(C)N)n5CCCO)CC3)n2)cc1 (centres undefined) | -5% | -31% | 35% | 13% | -36% | -3%
CCn1nc(NC(=O)Cc2ccc(OC)cc2)c2cc3cc(C)ccc3nc21 | -10% | -4% | 23% | 45µM* | -9% | 7%

Screening results as filed in PubChem.
